# Results filed as inconclusive are left out. Entries that show only a call come without a potency. The source made the active and inactive calls. Unless noted, the call rests on the fitted dose curve.
# Key:
# [1] = target: Bile acid receptor (Homo sapiens) (UniProt Q96RI1); experiment: qHTS assay for small molecule antagonists of farnesoid X receptor signaling (AID 588526)
# Outline: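 Beta-lactamase reporter antagonist mode: HEK293T FXR-UAS-bla cells, titrated compound, CDCA stimulation, 16 h 37 C, CCF4 dye 2 h RT. Data normalized to CDCA 50 uM and DMSO; Hill-fit IC50.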
# [2] = target: Glucocorticoid receptor (Homo sapiens) (UniProt P04150); experiment: qHTS assay for small molecule agonists of glucocorticoid receptor signaling (AID 588532; active means well fitted curve in the direction sought with a large enough effect in the signal ratio, with a control signal flat; the % refers to the signal ratio); settings: HeLa MMTV-bla, beta-lactamase ratio, agonist, 18 h; stronger effect = higher value; percent of dexamethasone control, DMSO zero
# Outline: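 Using MMTV-bla HeLa cells in medium with 1% stripped FBS and 25 mM HEPES, compounds were titrated and incubated overnight-length (18 h). Beta-lactamase cleavage of CCF4 was quantified by dual-emission fluorescence.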
# [3] = target: Glucocorticoid receptor (Homo sapiens) (UniProt P04150); experiment: qHTS assay for small molecule antagonists of glucocorticoid receptor signaling (AID 588533; active means well fitted inhibition curve with a large enough effect in the signal ratio, with a control signal flat, not every such curve was filed as active; the % refers to the signal ratio;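 further: cells stimulated with 2 nM dexamethasone as agonist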)
# Outline: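 Antagonist-mode qHTS: compound titrations added to GRE-bla HeLa cells, then dexamethasone 2 nM final; 18 h, 37 C. CCF4 FRET fluorescence normalized to dexamethasone and DMSO; IC50 from Hill fit.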
# [4] = target: Vitamin D3 receptor (Homo sapiens) (UniProt P11473); experiment: qHTS assay for small molecule antagonists of vitamin D receptor signaling (AID 588541);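 further: receptor activated by calcitriol during compound treatment; series mostly up to about 77 µM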
# Outline: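 Antagonist-mode beta-lactamase reporter assay: HEK293T VDR-UAS-bla cells were exposed to titrated compound alongside 1-alpha,25-dihydroxyvitamin D3 at 3 nM final for 16 h. Values were normalized to the 50 nM agonist control and DMSO basal, with IC50 and efficacy from Hill equation fits.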
# [5] = target: Vitamin D3 receptor (Homo sapiens) (UniProt P11473); experiment: qHTS assay for small molecule agonists of vitamin D receptor signaling (AID 588543)
# Outline: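 GeneBLAzer VDR-UAS-bla HEK293T cells in 2% charcoal-stripped FBS medium were dosed with compound titrations for 16 h at 37 °C; CCF4 β-lactamase readout (405 nm ex, 460/530 nm em). EC50 and efficacy from Hill fits, normalized to 50 nM calcitriol (100%) and DMSO (0%).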
# [6] = qHTS assay for small molecule agonists of retinoid X receptor alpha signaling (AID 588544); settings: HEK293T RXRa-UAS-bla, beta-lactamase reporter, 18 h; 530 nm emission
# [7] = target: Retinoic acid receptor RXR-alpha (Homo sapiens) (UniProt P19793); experiment: as above
# [8] = target: Thyroid hormone receptor beta (Homo sapiens) (UniProt P10828); experiment: qHTS assay for small molecule agonists of thyroid hormone receptor beta signaling (AID 588545)
# Outline: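 Cells (2500/well) were seeded, incubated 4 hrs at 37 C, dosed with a compound series, incubated 18 hrs, loaded with CCF4 dye for 2 hrs at RT, then read for fluorescence. Data were scaled between DMSO (0%) and 10 nM T3 (100%).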
# [9] = qHTS assay for small molecule antagonists of retinoid X receptor alpha signaling (AID 588546; active means well fitted inhibition curve with a large enough effect in the signal ratio, with a control signal flat, not every such curve was filed as active; the % refers to the signal ratio;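 further: cells stimulated with 9-cis-retinoic acid as agonist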); settings: HEK293T RXRa-UAS-bla, beta-lactamase ratio, antagonist mode; measured here: W530 green channel, cytotoxicity proxy
# Outline: (§1)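 Beta-lactamase reporter inhibition, read as CCF4 fluorescence ratio (ex 405, em 460/530 nm) after 2 h at RT. HEK293T UAS-bla cells, 2500/well, were stimulated with 9-cis-RA at 500 or 100 nM final alongside test compound for 18 h at 37 C.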
# [10] = target: Retinoic acid receptor RXR-alpha (Homo sapiens) (UniProt P19793); experiment: as above; settings: HEK293T RXRa-UAS-bla, beta-lactamase ratio, antagonist mode
# Outline: as §1
# [11] = target: Thyroid hormone receptor beta (Homo sapiens) (UniProt P10828); experiment: qHTS assay for small molecule antagonists of thyroid hormone receptor beta signaling (AID 588547; active means well fitted inhibition curve with a large enough effect in the signal ratio, with a control signal flat, not every such curve was filed as active; the % refers to the signal ratio;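 further: cells stimulated with 0.4 nM T3 agonist during compound exposure; series mostly up to about 77 µM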); settings: TR-UAS-bla HEK293, beta-lactamase ratio, antagonist mode, 18 h
# Outline: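 Inhibition of T3-driven (0.4nM final) beta-lactamase reporter activity was measured over 0.59 nM to 92 uM compound after 18 h at 37 C. The cells were GripTite HEK293 TR-UAS-bla in charcoal/dextran-stripped serum, with CCF4 ratio read-out and IC50 from Hill fits.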
# [12] = qHTS assay for small molecule agonists of the antioxidant response element (ARE) signaling pathway (AID 651741; active means well fitted activation curve with a large enough effect in the signal ratio; the % refers to the signal ratio; further: potency means the concentration at half of the fitted maximal effect)
# Outline: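 Agonist activity is measured as ARE-driven beta-lactamase expression in a stable HepG2 reporter line, using 16 h compound treatment at 37 C and a FRET substrate fluorescence readout after 2 h.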
# [13] = qHTS assay for small molecule activators of the p53 signaling pathway (AID 651743; active means well fitted activation curve with a large enough effect in the signal ratio, not every such curve was filed as active; the % refers to the signal ratio; further: series mostly up to about 92 µM); settings: HCT-116 p53RE-bla, beta-lactamase FRET ratio, 16 h; stronger effect = higher value
# Outline: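 A beta-lactamase reporter under p53 response element control, stably carried by HCT-116 cells, reported pathway activation. Test compounds were applied for 16 hours at 37 C, and fluorescence was measured 2 hours after adding the B/G FRET substrate.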
# [14] = qHTS assay for small molecule activators of the nuclear factor-kappa B (NF-kB) signaling pathway (AID 651749; active means well fitted activation curve with a large enough effect in the signal ratio; the % refers to the signal ratio; further: series mostly up to about 77 µM); settings: NF-kB-bla ME-180 cells, beta-lactamase FRET ratio, 16 h; stronger effect = higher value
# Outline: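 FRET-based beta-lactamase detection in ME-180 cells reports NF-kB response-element-driven transcription following overnight (16 hr) compound treatment.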
# [15] = qHTS assay for small molecule antagonists of peroxisome proliferator-activated receptor delta signaling (AID 588535; active means well fitted inhibition curve with a large enough effect in the signal ratio, with a control signal flat, not every such curve was filed as active; the % refers to the signal ratio;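 on max response: cells co-treated with a PPAR-delta agonist as stimulator during compound exposure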); settings: HEK293T PPARd-UAS-bla, beta-lactamase FRET ratio, 18 h; 460 nm channel
# Outline: (§2)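 Antagonist-mode qHTS using GeneBLAzer PPAR-delta-UAS-bla HEK293T cells; compound exposure 18 hrs at 37 C over a titration. Ratiometric CCF4 fluorescence at 460/530 nm; concentration-response points fitted to the Hill equation.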
# [16] = target: Peroxisome proliferator-activated receptor gamma (Homo sapiens) (UniProt P37231); experiment: qHTS assay for small molecule agonists of peroxisome proliferator-activated receptor gamma signaling (AID 588536; active means well fitted curve in the direction sought with a large enough effect in the signal ratio, with a control signal flat, not every such curve was filed as active; the % refers to the signal ratio)
# Outline: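 Beta-lactamase reporter read-out: CCF4 fluorescence (ex 405, em 460/530 nm) after 2 h at RT. HEK293 GeneBLAzer cells were treated for 16 h at 37 C. Hill fits gave EC50 and efficacy versus 2 uM rosiglitazone (100%) and DMSO (0%).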
# [17] = target: Voltage-gated inwardly rectifying potassium channel KCNH2 (Homo sapiens) (UniProt Q12809); experiment: qHTS Assay for Small Molecule Inhibitors of the Human hERG Channel Activity (AID 588834; active means well fitted inhibition curve with a large enough effect;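 further: top concentration of the series differs between compounds; lower thallium flux fluorescence means stronger hERG block; nearly all actives have a fitted effect of over 50% in size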)
# Outline: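 In hERG-transduced U2OS cells, dye-loaded for 1 hr at room temperature in dark, test compounds incubated 10 min at 37 °C before thallium stimulation. AC50 values derived by Hill modelling of concentration-response.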
# [18] = target: Peroxisome proliferator-activated receptor gamma (Homo sapiens) (UniProt P37231); experiment: qHTS assay for small molecule antagonists of peroxisome proliferator-activated receptor gamma signaling (AID 588537; active means well fitted inhibition curve with a large enough effect in the signal ratio, with a control signal flat, not every such curve was filed as active; the % refers to the signal ratio;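 further: reporter cells co-stimulated with 50 nM rosiglitazone agonist during compound treatment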)
# Outline: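 Cell-based beta-lactamase assay; GW9662 served as the antagonist control. Stimulation used rosiglitazone, final 50 nM, 16 h, 37 C.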
# [19] = target: Peroxisome proliferator-activated receptor delta (Homo sapiens) (UniProt Q03181); experiment: qHTS assay for small molecule antagonists of peroxisome proliferator-activated receptor delta signaling (AID 588535);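 on max response: cells co-treated with a PPAR-delta agonist as stimulator during compound exposure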
# Outline: as §2
# Thyroid hormone receptor beta (Homo sapiens), sequence (P10828 whole entry, looked up): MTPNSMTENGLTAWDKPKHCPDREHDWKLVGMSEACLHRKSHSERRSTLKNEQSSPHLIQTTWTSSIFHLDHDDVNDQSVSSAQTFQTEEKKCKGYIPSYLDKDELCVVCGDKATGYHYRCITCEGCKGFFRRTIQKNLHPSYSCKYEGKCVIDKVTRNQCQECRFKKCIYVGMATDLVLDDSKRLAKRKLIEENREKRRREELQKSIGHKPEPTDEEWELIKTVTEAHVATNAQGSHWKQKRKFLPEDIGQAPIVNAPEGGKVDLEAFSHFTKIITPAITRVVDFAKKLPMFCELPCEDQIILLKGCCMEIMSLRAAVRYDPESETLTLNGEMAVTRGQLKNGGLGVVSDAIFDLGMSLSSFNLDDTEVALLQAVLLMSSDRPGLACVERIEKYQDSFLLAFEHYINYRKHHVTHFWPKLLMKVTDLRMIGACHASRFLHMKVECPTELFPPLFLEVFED
# Voltage-gated inwardly rectifying potassium channel KCNH2 (Homo sapiens), sequence (Q12809 whole entry, looked up): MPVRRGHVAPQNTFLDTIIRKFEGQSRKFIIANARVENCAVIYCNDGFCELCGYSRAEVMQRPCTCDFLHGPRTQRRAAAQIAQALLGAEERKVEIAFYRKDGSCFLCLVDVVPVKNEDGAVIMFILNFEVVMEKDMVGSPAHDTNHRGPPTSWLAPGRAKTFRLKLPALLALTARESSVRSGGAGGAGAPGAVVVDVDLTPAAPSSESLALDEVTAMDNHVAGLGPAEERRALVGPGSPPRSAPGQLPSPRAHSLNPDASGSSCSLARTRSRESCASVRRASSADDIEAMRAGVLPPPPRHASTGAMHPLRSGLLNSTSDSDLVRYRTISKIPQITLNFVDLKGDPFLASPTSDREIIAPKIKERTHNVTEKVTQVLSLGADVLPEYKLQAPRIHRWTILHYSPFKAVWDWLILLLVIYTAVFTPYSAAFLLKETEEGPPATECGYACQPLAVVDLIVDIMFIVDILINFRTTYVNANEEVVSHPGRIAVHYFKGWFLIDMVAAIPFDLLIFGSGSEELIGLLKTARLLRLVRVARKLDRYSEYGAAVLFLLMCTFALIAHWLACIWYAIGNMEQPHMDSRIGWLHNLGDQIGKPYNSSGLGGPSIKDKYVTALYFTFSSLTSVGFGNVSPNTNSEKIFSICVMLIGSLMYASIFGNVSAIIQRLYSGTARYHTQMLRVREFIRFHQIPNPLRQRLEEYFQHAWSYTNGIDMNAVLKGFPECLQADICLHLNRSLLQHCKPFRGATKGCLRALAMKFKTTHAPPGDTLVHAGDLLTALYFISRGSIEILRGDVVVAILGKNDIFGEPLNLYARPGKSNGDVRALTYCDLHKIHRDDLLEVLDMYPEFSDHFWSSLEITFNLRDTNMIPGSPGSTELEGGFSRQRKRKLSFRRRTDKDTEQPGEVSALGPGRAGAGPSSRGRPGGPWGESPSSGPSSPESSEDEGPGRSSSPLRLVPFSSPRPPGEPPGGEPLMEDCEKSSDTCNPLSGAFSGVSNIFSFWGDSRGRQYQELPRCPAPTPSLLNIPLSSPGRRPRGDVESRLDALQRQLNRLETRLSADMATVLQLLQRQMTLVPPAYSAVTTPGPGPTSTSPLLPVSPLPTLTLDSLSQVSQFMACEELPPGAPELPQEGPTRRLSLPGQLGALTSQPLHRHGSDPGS
# Retinoic acid receptor RXR-alpha (Homo sapiens), sequence (P19793 whole entry, looked up): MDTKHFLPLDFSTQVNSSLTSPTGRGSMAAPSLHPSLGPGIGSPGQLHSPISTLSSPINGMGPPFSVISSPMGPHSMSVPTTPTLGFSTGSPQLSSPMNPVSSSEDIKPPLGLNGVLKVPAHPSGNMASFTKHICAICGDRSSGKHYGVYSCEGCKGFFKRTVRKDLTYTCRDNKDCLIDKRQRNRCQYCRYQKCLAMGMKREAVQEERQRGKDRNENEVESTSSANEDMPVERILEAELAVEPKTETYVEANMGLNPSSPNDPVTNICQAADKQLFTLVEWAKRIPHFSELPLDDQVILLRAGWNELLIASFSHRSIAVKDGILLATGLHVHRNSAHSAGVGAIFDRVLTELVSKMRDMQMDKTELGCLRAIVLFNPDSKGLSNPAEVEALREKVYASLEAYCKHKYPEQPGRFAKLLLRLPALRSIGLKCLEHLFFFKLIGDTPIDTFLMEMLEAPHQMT
# Glucocorticoid receptor (Homo sapiens), sequence (P04150 whole entry, looked up): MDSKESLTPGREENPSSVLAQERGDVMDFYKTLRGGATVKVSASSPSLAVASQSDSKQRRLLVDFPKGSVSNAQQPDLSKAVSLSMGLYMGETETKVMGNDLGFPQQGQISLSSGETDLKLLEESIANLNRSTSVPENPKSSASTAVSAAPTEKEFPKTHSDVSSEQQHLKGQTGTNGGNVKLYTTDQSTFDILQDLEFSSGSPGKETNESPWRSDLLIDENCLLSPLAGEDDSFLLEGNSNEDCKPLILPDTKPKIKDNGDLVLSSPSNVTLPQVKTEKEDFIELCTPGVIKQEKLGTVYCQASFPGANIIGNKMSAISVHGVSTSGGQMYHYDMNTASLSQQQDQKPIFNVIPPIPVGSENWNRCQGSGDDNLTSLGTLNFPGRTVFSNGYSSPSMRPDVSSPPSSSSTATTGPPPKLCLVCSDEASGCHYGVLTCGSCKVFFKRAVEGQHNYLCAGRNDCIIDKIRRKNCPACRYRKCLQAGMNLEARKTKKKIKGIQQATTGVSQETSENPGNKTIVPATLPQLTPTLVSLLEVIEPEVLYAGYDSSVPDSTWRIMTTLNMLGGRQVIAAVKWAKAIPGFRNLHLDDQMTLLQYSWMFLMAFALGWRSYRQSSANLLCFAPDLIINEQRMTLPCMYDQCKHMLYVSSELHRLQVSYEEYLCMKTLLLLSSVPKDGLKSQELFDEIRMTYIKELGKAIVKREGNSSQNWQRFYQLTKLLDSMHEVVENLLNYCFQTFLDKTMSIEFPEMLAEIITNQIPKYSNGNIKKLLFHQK
# Peroxisome proliferator-activated receptor gamma (Homo sapiens), sequence (P37231 whole entry, looked up): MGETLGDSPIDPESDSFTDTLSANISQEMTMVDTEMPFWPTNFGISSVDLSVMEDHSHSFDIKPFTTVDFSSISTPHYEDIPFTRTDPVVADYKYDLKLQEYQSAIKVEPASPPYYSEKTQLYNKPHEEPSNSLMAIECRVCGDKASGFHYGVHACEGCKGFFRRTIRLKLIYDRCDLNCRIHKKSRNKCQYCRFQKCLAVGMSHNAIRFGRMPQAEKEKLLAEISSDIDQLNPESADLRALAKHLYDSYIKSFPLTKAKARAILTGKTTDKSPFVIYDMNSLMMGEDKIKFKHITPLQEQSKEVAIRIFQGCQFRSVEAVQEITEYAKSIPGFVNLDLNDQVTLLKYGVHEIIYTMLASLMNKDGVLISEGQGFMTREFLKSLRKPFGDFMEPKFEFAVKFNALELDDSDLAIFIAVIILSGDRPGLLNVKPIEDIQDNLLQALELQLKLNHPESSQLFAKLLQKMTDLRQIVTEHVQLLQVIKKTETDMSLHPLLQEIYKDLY
# Vitamin D3 receptor (Homo sapiens), sequence (P11473 whole entry, looked up): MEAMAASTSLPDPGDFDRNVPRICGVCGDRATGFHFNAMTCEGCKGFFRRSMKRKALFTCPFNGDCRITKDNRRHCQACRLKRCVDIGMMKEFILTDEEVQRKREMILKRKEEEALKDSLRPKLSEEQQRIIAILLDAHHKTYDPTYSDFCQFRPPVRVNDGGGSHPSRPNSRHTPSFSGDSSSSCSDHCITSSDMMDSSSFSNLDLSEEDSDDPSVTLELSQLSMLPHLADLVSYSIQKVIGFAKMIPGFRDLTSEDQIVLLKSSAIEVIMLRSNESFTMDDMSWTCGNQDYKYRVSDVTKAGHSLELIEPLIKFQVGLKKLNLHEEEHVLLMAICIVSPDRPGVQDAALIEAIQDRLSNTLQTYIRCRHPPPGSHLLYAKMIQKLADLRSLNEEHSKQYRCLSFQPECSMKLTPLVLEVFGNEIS
# Bile acid receptor (Homo sapiens), sequence (Q96RI1 whole entry, looked up): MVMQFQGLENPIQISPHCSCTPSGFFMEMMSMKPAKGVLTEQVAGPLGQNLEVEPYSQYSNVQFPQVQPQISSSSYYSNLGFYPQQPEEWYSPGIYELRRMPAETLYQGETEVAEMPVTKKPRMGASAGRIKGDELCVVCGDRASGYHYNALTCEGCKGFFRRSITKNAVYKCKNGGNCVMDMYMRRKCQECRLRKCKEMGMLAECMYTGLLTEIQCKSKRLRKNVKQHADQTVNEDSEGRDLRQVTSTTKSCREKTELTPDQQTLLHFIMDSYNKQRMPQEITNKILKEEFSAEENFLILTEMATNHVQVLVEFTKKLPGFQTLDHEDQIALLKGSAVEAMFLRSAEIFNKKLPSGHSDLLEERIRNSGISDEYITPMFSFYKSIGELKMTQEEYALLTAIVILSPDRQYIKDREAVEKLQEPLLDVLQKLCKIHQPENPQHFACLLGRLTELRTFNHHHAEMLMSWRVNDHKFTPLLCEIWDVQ
# Peroxisome proliferator-activated receptor delta (Homo sapiens), sequence (Q03181 whole entry, looked up): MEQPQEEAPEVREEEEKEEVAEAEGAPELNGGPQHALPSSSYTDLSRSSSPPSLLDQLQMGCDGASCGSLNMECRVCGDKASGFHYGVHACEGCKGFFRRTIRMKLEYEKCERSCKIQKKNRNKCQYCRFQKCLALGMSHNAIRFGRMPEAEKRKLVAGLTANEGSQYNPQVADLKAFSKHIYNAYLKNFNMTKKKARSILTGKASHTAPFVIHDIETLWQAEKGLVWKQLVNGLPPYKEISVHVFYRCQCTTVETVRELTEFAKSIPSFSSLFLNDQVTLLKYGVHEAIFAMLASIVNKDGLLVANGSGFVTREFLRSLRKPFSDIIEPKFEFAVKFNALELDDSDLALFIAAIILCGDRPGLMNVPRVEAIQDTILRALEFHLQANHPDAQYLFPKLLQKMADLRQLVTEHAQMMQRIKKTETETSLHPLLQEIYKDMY
Structure (SMILES),outcome [1],activation [2],outcome [3],outcome [4],outcome [5],max response [6],outcome [7],outcome [8],max response [9],max response [10],activity change % (negative = inhibition) [11],Potency [12],activation [13],activation [14],max response [15],outcome [16],Potency [17],outcome [18],Potency [19]
Nc1cc(Cl)c([N+](=O)[O-])cc1O,inactive,-1.56% (inactive),inactive,inactive,inactive,-11.8%,inactive,inactive,-8.58%,-8.94% (inactive),14.2% (inactive),8.41 µM (active),-0.259% (inactive),0.0071% (inactive),,,,,
C=Cc1ccc(C=C)cc1,inactive,,inactive,inactive,inactive,-1.02%,inactive,inactive,-3.44%,16.7% (inactive),-18.2% (inactive),inactive,,0.161% (inactive),-5.46%,inactive,inactive,,
CC(C)(C)OC=O,inactive,,inactive,inactive,inactive,-9.54%,inactive,,-10.7%,2.16% (inactive),-8.86% (inactive),inactive,-3.33% (inactive),,,inactive,inactive,inactive,
Cc1nc2ccc(Cl)cc2[nH]1,inactive,,inactive,inactive,inactive,-24.2%,inactive,inactive,-9.52%,-12.1% (inactive),9.04% (inactive),inactive,-1.34% (inactive),,,inactive,inactive,inactive,
NC(N)=S,inactive,,inactive,inactive,inactive,-8.98%,inactive,inactive,10%,4.07% (inactive),-6.09% (inactive),inactive,-1.07% (inactive),,,inactive,inactive,inactive,
O=[N+]([O-])c1ccc(CCO)cc1,inactive,,inactive,inactive,inactive,-1.7%,inactive,inactive,-0.777%,2.63% (inactive),3.64% (inactive),inactive,-2.15% (inactive),-0.318% (inactive),19.9%,inactive,inactive,inactive,inactive
CC#N,inactive,,inactive,,,8.5%,inactive,inactive,-2.35%,10.2% (inactive),12.3% (inactive),,-3.18% (inactive),-1.06% (inactive),21.5%,,inactive,,inactive
C1CCOC1,inactive,,inactive,inactive,inactive,-14.4%,inactive,,-8.68%,0.04% (inactive),,inactive,1.06% (inactive),1.14% (inactive),,inactive,,,
C=C(C)C(=O)OCC(C)C,inactive,,,inactive,inactive,-16.8%,inactive,inactive,-5.76%,-6.82% (inactive),1.27% (inactive),,-1.84% (inactive),1.27% (inactive),-19.3%,inactive,,,

# Source: PubChem BioAssay (NCATS)
